Hit rate of the full screen: of about 220,000 compounds, about 530 (0.24%) were called active. This excerpt belongs to a sample that is enriched for actives. Entries with a potency or affinity are not part of this list. Unmarked numbers belong to inactive results. No stated cut-off is given here; in the data, active means inhibition above about 13%; inconclusive means no clear call, values can overlap the other calls; inactive means below that.

Bifunctional protein GlmU (Mycobacterium tuberculosis (strain ATCC 25618 / H37Rv)), sequence (P9WMN3 whole entry, looked up): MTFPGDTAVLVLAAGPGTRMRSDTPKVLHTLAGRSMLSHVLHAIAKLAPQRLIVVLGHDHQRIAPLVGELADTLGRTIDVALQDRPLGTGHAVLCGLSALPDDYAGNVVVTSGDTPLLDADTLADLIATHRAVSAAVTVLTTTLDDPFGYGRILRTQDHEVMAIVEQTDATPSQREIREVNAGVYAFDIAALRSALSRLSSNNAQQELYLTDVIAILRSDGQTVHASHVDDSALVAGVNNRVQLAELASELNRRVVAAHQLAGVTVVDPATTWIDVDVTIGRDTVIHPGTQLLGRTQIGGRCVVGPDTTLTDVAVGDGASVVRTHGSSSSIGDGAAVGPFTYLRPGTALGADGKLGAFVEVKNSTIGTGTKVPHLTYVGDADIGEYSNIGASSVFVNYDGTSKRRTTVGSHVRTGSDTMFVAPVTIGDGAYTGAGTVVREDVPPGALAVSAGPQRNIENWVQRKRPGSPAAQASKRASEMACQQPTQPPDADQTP

This assay addresses Bifunctional protein GlmU (Mycobacterium tuberculosis (strain ATCC 25618 / H37Rv)) (UniProt P9WMN3). Kind of assay: inhibition of mycobacterial GlmU enzyme – biochemical, glucosamine-1-phosphate acetyltransferase (AID 1376).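 Further: 0% = complete reaction with vehicle and 100% = reaction without substrate.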 As to conditions: M. tuberculosis GlmU acetyltransferase enzyme assay; stronger effect = higher value;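 tested at 30 µM in the primary screen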.
Consider `Cc1ccc(C(=O)O)cc1-c1ccc(C=C2C(=O)c3ccccc3C2=O)o1`, for which the inhibition is 11.7%.

Consider `Cc1cc(C)c(C#N)c(SCC(=O)c2cccs2)n1`, for which the inhibition is 3.22%.

For `Cc1cccc(NC(=S)NNC(=O)c2csc3c2CCCC3)c1`, the inhibition is 13% (active).

`CCCCCC/C(C)=C1/SC(=S)NC1=O`: the inhibition is -3.54%.

Regarding `CCN(C(=O)c1cc2c(=O)[nH]c3ccc(C)cc3c2s1)c1cccc(C)c1`, the inhibition was 0.79%.

As for `CCN(CC)C(=O)CSc1nc2ccccc2c(=O)n1CC1CCCCC1`, the inhibition was 13.3% (active).

Regarding `COc1ccc(C(CNC(=O)COc2ccccc2-c2ccccc2)N2CCOCC2)cc1` (stereo not drawn), the inhibition was -8.37%.

`CCc1nc(SCC(=O)N2CC(=O)Nc3ccccc32)c2c(C)c(C)sc2n1`: the inhibition was 14.6% (active).

For the compound `Cc1cccc(Cn2cccc2/C=C2/C(=N)N3C=CSC3=NC2=O)c1`, the inhibition was -1.25%.

Turning to `COc1ccc(CC(=O)N/N=C/c2ccc(-c3cccc(C(=O)O)c3)o2)cc1OC`, the inhibition is 9.43%.

With `O=c1/c(=C\c2cccn2-c2ccccc2)sc2nc3ccccc3n12`, the inhibition was -1.22%.

In the case of `COc1cccc(N=Nc2c(=O)[nH]n3c(=O)cc(C)[nH]c23)c1`, the inhibition was 13% (active).

In the case of `COc1ccc(Br)cc1S(=O)(=O)N1CCOCC1`, the inhibition is -4.63%.

For `CCOC(=O)c1ccc(NC2c3ccccc3C(=O)N2c2cccnc2)cc1` (stereo not drawn), the inhibition is 1.04%.

For `COc1ccc(C2C(C(C)=O)=C(O)C(=O)N2c2nccs2)c(OC)c1` (stereo not drawn), the inhibition was 0.3%.

For the compound `N=C1/C(=C/c2cccn2CCOc2ccccc2)C(=O)N=C2SC=C(c3ccccc3)N12`, the inhibition was 2.69%.

Regarding `COc1ccc(C(=O)NC(=S)NC(C)C)cc1Br`, the inhibition is 4.89%.

On to `CCOC(=O)C1CCN(c2nc(N)c3c(N)nc(SCC(=O)O)cc3c2C#N)CC1`, for which the inhibition was 14.2% (active).

Take `O=C1NC(=Nc2ccccc2)S/C1=C\C=C\c1ccco1`: the inhibition is 14.8% (active).

For the compound `CCOc1cc(/C=C2/SC(=S)NC2=O)ccc1OC(=O)c1ccco1`, the inhibition is 1.76%.

Take `CCC(=O)NC1=C(NC(C)c2ccccc2)C(=O)c2ccccc2C1=O` (stereo not drawn): the inhibition was 4.92%.

As for `CC(C)CCN1CCN(CC#Cc2ccccc2)CC1CCO` (stereo not drawn), the inhibition was -6.43%.

On to `CSc1ccccc1NC(=O)Nc1ccc(F)c(Cl)c1`, for which the inhibition was 15% (active).

As for `O=C1/C(=C\c2ccc(Br)o2)Cc2ccccc21`, the inhibition was 8.39%.

Regarding `O=C(Cc1cc(=O)[nH][nH]1)N/N=C/C=C/c1ccccc1`, the inhibition was 3.75%.

Regarding `Cc1nn(Cc2ccc(Cl)cc2)c(=O)n1N(C)c1ncc(C(F)(F)F)cc1Cl`, the inhibition is -1.59%.

As for `CCCCSc1nc(CCC)cc(=O)[nH]1`, the inhibition is 3.53%.

As to `COc1ccc(-c2nc3scc(-c4ccccc4)n3n2)cc1`, the inhibition was 5.16%.

For `COC(=O)c1ccc(S(=O)(=O)N2CCC(O)CC2)n1C`, the inhibition is -2.92%.

Take `CC(=O)CC(c1ccc([N+](=O)[O-])cc1)c1c(O)c2ccccc2oc1=O` (stereo not drawn): the inhibition is 1.67%.

On to `CSc1nsc(/C=C/Nc2ccc(C(=O)O)cc2)c1C#N`, for which the inhibition was -2.44%.

As to `Cc1ccc(NC(=O)CN2C(=O)N/C(=C/c3cc(C)n(-c4ccc(C(=O)O)cc4)c3C)C2=O)cc1`, the inhibition was 8.1%.

As to `c1ccc(-n2nnc(-c3cccnc3)n2)cc1`, the inhibition is 1.76%.

For the compound `Cc1cccc(NC(=O)c2ccc(COc3ccc4ccccc4c3)o2)n1`, the inhibition was -0.95%.

For `N=C1/C(=C\c2ccc(-c3cc(Cl)cc(Cl)c3)o2)C(=O)N=C2SC=C(c3ccccc3)N12`, the inhibition is -7.2%.

Regarding `O=C(NC12CC3CC(CC(C3)C1)C2)c1cccnc1`, the inhibition is 2.68%.

`CC(C)Cn1c(-c2csc(C(C)C)c2)n[nH]c1=S`: the inhibition was -2.74%.

With `CC(C)C(OC(=O)c1ccco1)C(=O)NC1CCCCC1` (stereo not drawn), the inhibition is 1.45%.

Turning to `O=C(NC1CCCCC1)c1cc(Cl)nc2ccccc12`, the inhibition was 1.21%.

Take `COc1ccc(/C=C2\SC(=O)N(CC(=O)NNC(=O)c3ccccc3O)C2=O)cc1OC`: the inhibition was 13.8% (active).

With `COc1cc(C(=O)O)ccc1Cl`, the inhibition is 1.44%.

On to `O=C(N/N=C/c1ccc([N+](=O)[O-])o1)c1cc2c(ccc3ccccc32)o1`, for which the inhibition is -4.6%.

Consider `O=C(CCC(=O)OC(C(=O)c1ccccc1)c1ccccc1)Nc1ccccc1` (stereo not drawn), for which the inhibition is -0.93%.

Take `O=C(NCC(c1cccnc1)N1CCN(c2ccccc2F)CC1)OCc1ccccc1` (stereo not drawn): the inhibition was -3.82%.

Turning to `CN(C)S(=O)(=O)c1ccc(C(=O)NCc2ccco2)cc1`, the inhibition is 7.54%.

For the compound `COc1cccc(C2C3=C(Nc4[nH]n(-c5ccccc5)c(=O)c42)c2ccccc2C3=O)c1` (stereo not drawn), the inhibition is -1.89%.

As to `COc1ccc(O)c(/C=N/Nc2nc3ccccc3[nH]2)c1`, the inhibition was 1.12%.

For `Cc1ccc(OCC(=O)N2CCOCC2)c([N+](=O)[O-])n1`, the inhibition is -0.37%.

Take `Cc1ccc(O)c(CC(C)C)n1`: the inhibition is 6.41%.

On to `Cc1cc(C)c2c(=O)n(CC(=O)NC3CCCC3)sc2n1`, for which the inhibition is 15% (active).

Regarding `COc1ccc(NC2=NC3(CCCCC3)N=C(N)N2)cc1`, the inhibition is 26% (active).

In the case of `Cc1cccc(NC(=O)C2CCCN(S(=O)(=O)c3cccc4cccnc34)C2)c1` (stereo not drawn), the inhibition was 1.23%.

For `CCCOC(=O)C1C2C=CC(C3CC23)C1C(=O)OCC(=O)c1ccccc1` (stereo not drawn), the inhibition was 2.44%.

For `Cn1c(COc2ccccc2)nnc1SCC(=O)Nc1ccc(S(N)(=O)=O)cc1`, the inhibition is 1.92%.

For `COc1cc(/C=C(\C#N)c2nc3ccccc3[nH]2)cc(OC)c1O`, the inhibition was 4.95%.

On to `Cc1nnc(SCc2nc3sc(C(=O)O)c(C)c3c(=O)[nH]2)s1`, for which the inhibition was 6.77%.

Take `COc1cc(/C=C(\C#N)c2nc3ccccc3s2)cc([N+](=O)[O-])c1O`: the inhibition was 6.33%.

With `CCOc1ccc(NC(=O)Nc2cc(C(C)C)c(O)cc2C)cc1`, the inhibition was 1.34%.

Take `COc1nccnc1NS(=O)(=O)c1ccc(NC(=S)NC(=O)/C=C/c2ccc(F)cc2)cc1`: the inhibition was 10.5%.

As for `CCCn1c(SCc2ccon2)nc2ccccc2c1=O`, the inhibition is 1.08%.

Consider `COC(=O)c1cc(-c2ccccc2)n[nH]1`, for which the inhibition is 1.61%.

Turning to `Cc1[nH]n(C2=NCCS2)c(=O)c1N=Nc1cccc(C(F)(F)F)c1`, the inhibition was -0.55%.

As for `COC(=O)Cc1ccc(NC(=S)NCCCO)cc1`, the inhibition was 13.5% (active).

As a reminder, the inhibition is the change of the read-out against control, counted positive when it falls.
